# Compounds without any hit were thinned out: in the full panel of roughly 83,000, 20% have a hit.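 The test compound was applied at a single concentration to cells in 96-well plates for 48 hours, and percent growth was recorded.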 Unmarked numbers belong to inactive results. Active and inactive are the calls of the source. Rule for the calls: active = growth percent below 10; inactive = the rest.
# What was measured:
# Experiment in all cases: NCI-60 one-dose screen, 48 h (100 = growth as untreated, 0 = no growth, -100 = all killed)
# Settings in all cases: 10 µM unless noted
# SK-MEL-2 melanoma = tested on: SK-MEL-2 melanoma
# EKVX NSCLC = tested on: EKVX NSCLC
# SN12C renal = tested on: SN12C renal
# UO-31 renal = tested on: UO-31 renal
# TK-10 renal = tested on: TK-10 renal
# ACHN renal = tested on: ACHN renal
# CAKI-1 renal = tested on: CAKI-1 renal
# A498 renal = tested on: A498 renal
# CCRF-CEM leukemia = tested on: CCRF-CEM leukemia
# MOLT-4 leukemia = tested on: MOLT-4 leukemia
# SR leukemia = tested on: SR leukemia
# RPMI-8226 leukemia = tested on: RPMI-8226 leukemia
# OVCAR-8 ovarian = tested on: OVCAR-8 ovarian
# OVCAR-5 ovarian = tested on: OVCAR-5 ovarian
# OVCAR-4 ovarian = tested on: OVCAR-4 ovarian
# SK-OV-3 ovarian = tested on: SK-OV-3 ovarian
# IGROV1 ovarian = tested on: IGROV1 ovarian
# OVCAR-3 ovarian = tested on: OVCAR-3 ovarian
# HS 578T breast = tested on: HS 578T breast
# NCI/ADR-RES ovarian = tested on: NCI/ADR-RES ovarian
SMILES,growth (SK-MEL-2 melanoma),growth (EKVX NSCLC),growth (SN12C renal),growth (UO-31 renal),growth (TK-10 renal),growth (ACHN renal),growth (CAKI-1 renal),growth (A498 renal),growth (CCRF-CEM leukemia),growth (MOLT-4 leukemia),growth (SR leukemia),growth (RPMI-8226 leukemia),growth (OVCAR-8 ovarian),growth (OVCAR-5 ovarian),growth (OVCAR-4 ovarian),growth (SK-OV-3 ovarian),growth (IGROV1 ovarian),growth (OVCAR-3 ovarian),growth (HS 578T breast),growth (NCI/ADR-RES ovarian)
CCC/C(=N\NC(N)=O)C(OC)OC,104%,111%,107%,89.3%,85.3%,105%,114%,91.1%,106%,121%,120%,121%,98.6%,97.1%,89%,116%,123%,104%,125%,99.6%
N#C/C(=C\c1ccc(-c2ccc(Cl)cc2)o1)c1ccc(Cl)cc1,96.5%,49.5%,30%,-11.6% (active),14.6%,-20.1% (active),38.4%,82.5%,66.6%,85.6%,59.6%,44.8%,58.4%,68.1%,-14.1% (active),75.5%,23.6%,56.4%,29.8%,60%
N#Cc1c(-c2cccc([N+](=O)[O-])c2)cc(-c2ccc(Nc3nc(Nc4ccc(F)cc4)nc(Nc4ccc(F)cc4)n3)cc2)nc1N,68.1%,137%,137%,83.7%,128%,108%,113%,115%,78%,84.6%,62.9%,52.3%,89.1%,102%,114%,143%,90.9%,100%,87.9%,101%
CCCCCCCCCCCCCCCCCCOc1ccccc1CC(=O)OCC[N+]1(C)CCOCC1,91.5%,86.7%,31.4%,67.9%,43.5%,89.6%,49.1%,64.1%,30.1%,46.9%,50.7%,59.7%,41%,63.1%,60.5%,100%,-9.88% (active),65.4%,55.1%,104%
C/C(C=O)=C\c1ccc2c(c1)OCO2,109%,102%,110%,102%,90.7%,113%,107%,68%,-5.12% (active),116%,109%,96.7%,106%,110%,109%,105%,116%,132%,115%,107%
COc1ccc(C2=Nc3c/c(=C\c4c(O)[nH]c5cc(Cl)ccc45)ccc3=N2)cc1,54.4%,80.7%,96.5%,58.6%,114%,76.9%,75.9%,68.5%,54.8%,83.9%,17%,62.8%,71.9%,77.5%,90.8%,46.4%,86.9%,27%,81.7%,56.4%
Oc1c(Cl)cc(Cl)c2ccc(Cn3cc(-c4cccc(C(F)(F)F)c4)nn3)nc12,93.8%,80.1%,84.6%,73.4%,99.7%,47.9%,31.1%,91.1%,6.72% (active),3.08% (active),-15.6% (active),8.24% (active),80%,94.5%,65.9%,107%,85.2%,15%,74.9%,104%
COc1ccc(-c2nnc(SCC(=O)Nc3ccc(/C(C)=N\O)cc3)n2-c2ccccc2)cc1OC,57.6%,71.1%,71.8%,104%,41.1%,75.5%,87.4%,91.8%,98.5%,91.7%,95.4%,91.6%,42.7%,97%,103%,4.74% (active),70.9%,82%,42.8%,90.6%
CCCCn1sc(=O)n(Cc2ccc(CNC(=O)OCc3ccc4c(Cl)cc(Cl)c(O)c4n3)cc2)c1=O,85.6%,86.7%,57.6%,18.3%,78%,30.8%,54.6%,91%,32%,33.5%,65.6%,63%,38%,98.4%,65.2%,88.3%,57.4%,66.3%,82.3%,9.16% (active)
COc1cc2nc(Nc3cccc(F)c3)nc(Nc3cc(C)[nH]n3)c2cc1OC,-68.2% [20 µM] (active),-67.4% [20 µM] (active),-94.3% [20 µM] (active),-98.7% [20 µM] (active),-71% [20 µM] (active),-97.1% [20 µM] (active),-97.7% [20 µM] (active),-83% [20 µM] (active),-19.7% [20 µM] (active),-40.8% [20 µM] (active),-9.83% [20 µM] (active),-41.7% [20 µM] (active),-42.5% [20 µM] (active),-100% [20 µM] (active),-88.2% [20 µM] (active),-90% [20 µM] (active),-96.1% [20 µM] (active),-80.2% [20 µM] (active),-59.3% [20 µM] (active),-57.8% [20 µM] (active)
COc1ccc(/C=C/C(=O)c2cc3c(N)c(C(=O)Nc4ccc(OC)cc4)sc3nc2C)cc1,15.4%,45.2%,31.6%,41%,40.8%,42.6%,24.8%,18.6%,19.9%,33.3%,11.8%,37.7%,7.03% (active),42.9%,53.5%,16.1%,33%,2.94% (active),8.09% (active),6.34% (active)
CCN(CC)c1ccc(/C=C\c2cc(C)c3cc(C)ccc3n2)cc1,14.4%,61.6%,45.1%,26.6%,54.8%,38.8%,28.5%,18.2%,34.1%,40.2%,34.2%,17.3%,34.8%,70.9%,50.4%,40.1%,22%,33.4%,42.5%,-4.28% (active)
CCCCCSB(SCCCCC)c1ccccc1,102%,106%,106%,81.3%,101%,105%,96%,95.4%,97.4%,96.4%,98.5%,100%,97%,101%,100%,104%,97.1%,109%,109%,98.4%
COc1ccc(C2CC(c3ccc4c(c3)OCO4)=Nc3c(N)ncnc3N2)cc1 (stereo not given),72.6%,119%,111%,89.4%,118%,101%,120%,94.4%,3.41% (active),91.9%,86.4%,55.7%,103%,82.9%,102%,103%,104%,151%,103%,92.3%
CCNc1nc(-c2ccc(F)cc2)c(C#N)c(=O)n1C,77.8%,29.1%,69.1%,41.2%,34%,52.5%,53.3%,-9.07% (active),85.9%,71.6%,50.3%,91.8%,73.8%,56%,55.2%,55.9%,54.1%,59.1%,37.5%,67.1%
